# Only some compounds are listed: those with a hit (about 12% of all), similar ones and a draw of the others.
# G9a block = qHTS Assay for Inhibitors of Histone Lysine Methyltransferase G9a; Histone-lysine N-methyltransferase EHMT2 (Homo sapiens), Q96KQ7; G9a H3K9 monomethylation, AlphaScreen, 2 h; Potency, µM (top dose mostly 102 µM), without a hit: at the highest dose activity, negative = inhibition, hits mostly inhibitors; 350,000 compounds, 8.8% hits; AID 504332, 2011; note: % is set by controls: 0 for no effect and ±100 for the full control effect; nearly all actives have a fitted effect of over 75% in size
#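 AlphaScreen read-out: biotin-H3K9 peptide (500 nM) methylation by 20 nM enzyme with 20 uM SAM, 2 h at room temperature after 15 min compound preincubation; anti-monomethyl H3K9 antibody plus donor/acceptor beads, 10 min dark.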
# Sfp PPTase inh = qHTS Assay for Inhibitors of Bacillus subtilis Sfp phosphopantetheinyl transferase (PPTase); Potency, µM, for the others: largest response in the series, negative = inhibition, hits mostly inhibitors; 4'-phosphopantetheinyl transferase ffp (Bacillus subtilis), Q9F4F7; 310,000 compounds, 3.5% hits; Biochemical Sfp PPTase activity, qHTS;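 note: the enzyme is Sfp with the accession as filed and its product quenches rhodamine fluorescence; 0% = enzyme reaction without inhibitor and -100% = no enzyme wells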
#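 Reaction rates are the 30-min fluorescence difference (ex 525, em 598 nm) in wells containing 15 nM Sfp, 5 uM rhodamine-CoA and 12.5 uM BHQ-2-YbbR at pH 7.6 with 10 mM MgCl2.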
# HP1b binding inh = HTS for Inhibitors of HP1-beta Chromodomain Interactions with Methylated Histone Tails; Chromobox protein homolog 1 (Homo sapiens), P83916; AlphaScreen HP1-beta / biotin-H3K9me3 peptide binding; Potency, µM (doses to about 114 µM), for inactives: at the highest dose activity change, negative = inhibition, usual class: inhibitors; 390,000 compounds, 0.56% hits; AID 540317, 2011; note: nearly all actives have a fitted effect of over 70% in size
#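 Compound inhibition of the preformed complex between 50 nM HP1-beta and 50 nM biotinylated H3K9me3 peptide was read by AlphaScreen. Buffer was PBS pH 7.4 with 0.01% Tween-20. Incubations ran 30 min at room temperature, with 10 ug/mL donor/acceptor beads.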
# JMJD2A Tudor inh = qHTS Assay for Inhibitors of JMJD2A-Tudor Domain | Lysine-specific demethylase 4A (Homo sapiens), O75164 | AlphaScreen JMJD2A-Tudor / H3K4me3 peptide binding | Potency, µM (doses to about 114 µM), for the others: top-dose activity change, negative = inhibition, actives largely listed as inhibitors | 390,000 compounds, 4.4% hits; note: % is set by controls: 0 for no effect and ±100 for the full control effect; nearly all actives have a fitted effect of over 50% in size
# Target sequence (O75164 whole entry, looked up, the tested form may be a part): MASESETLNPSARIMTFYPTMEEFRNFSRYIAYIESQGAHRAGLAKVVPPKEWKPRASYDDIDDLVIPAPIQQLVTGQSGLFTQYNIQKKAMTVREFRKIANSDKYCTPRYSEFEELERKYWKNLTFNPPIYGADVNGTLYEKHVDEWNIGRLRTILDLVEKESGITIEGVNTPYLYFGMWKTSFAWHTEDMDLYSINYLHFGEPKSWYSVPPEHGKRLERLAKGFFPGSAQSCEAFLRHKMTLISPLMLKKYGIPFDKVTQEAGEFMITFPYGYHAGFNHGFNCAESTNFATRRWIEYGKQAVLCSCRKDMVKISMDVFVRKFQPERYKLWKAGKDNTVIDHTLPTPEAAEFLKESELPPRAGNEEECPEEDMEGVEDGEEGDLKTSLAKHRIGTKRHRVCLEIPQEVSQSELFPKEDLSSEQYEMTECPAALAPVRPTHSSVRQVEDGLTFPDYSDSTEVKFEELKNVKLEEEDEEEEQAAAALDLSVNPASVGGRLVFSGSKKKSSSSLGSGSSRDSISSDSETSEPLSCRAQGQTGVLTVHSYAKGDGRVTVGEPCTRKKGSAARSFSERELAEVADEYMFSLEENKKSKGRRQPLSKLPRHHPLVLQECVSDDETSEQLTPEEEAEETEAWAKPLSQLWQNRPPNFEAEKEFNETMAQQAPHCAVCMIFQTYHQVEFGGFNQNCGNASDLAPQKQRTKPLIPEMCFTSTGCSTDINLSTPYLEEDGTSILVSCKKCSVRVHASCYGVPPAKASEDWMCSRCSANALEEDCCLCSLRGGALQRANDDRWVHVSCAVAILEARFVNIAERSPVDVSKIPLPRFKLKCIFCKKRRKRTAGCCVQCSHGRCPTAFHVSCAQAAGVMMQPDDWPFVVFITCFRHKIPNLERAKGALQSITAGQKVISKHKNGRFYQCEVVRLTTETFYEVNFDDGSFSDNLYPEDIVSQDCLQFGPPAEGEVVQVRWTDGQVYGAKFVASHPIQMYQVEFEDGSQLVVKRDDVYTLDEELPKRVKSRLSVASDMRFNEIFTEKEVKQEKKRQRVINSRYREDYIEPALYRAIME
# BAZ2B block = qHTS Assay for Inhibitors of BAZ2B | 360,000 compounds, 4.4% hits | AlphaScreen BAZ2B-H3K14Ac peptide displacement | Bromodomain adjacent to zinc finger domain protein 2B (Homo sapiens), Q9UIF8 | Potency, µM (titrated, usually from 114 µM), for inactives: at the highest dose activity change, negative = inhibition, usual class: inhibitors | AID 504333, 2011; note: % is set by controls: 0 for no effect and ±100 for the full control effect; nearly all actives have a fitted effect of over 60% in size
#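 AlphaScreen luminescence quantifies BAZ2B engagement of H3K14Ac peptide; the protein and biotinylated peptide are both at 50 nM final, buffer PBS pH 7.4 with 0.01% Tween-20, all steps at room temperature.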
# * marks the source's active call; other numbers are inactive results; ? = inconclusive; / = not tested or not shown; ! = a repeat was not active; [ ] = another dose, or the depositor's remark. Calls come from the whole dose curve; as a rule, active = well fitted curve in the direction sought with a large enough effect; inconclusive = small, poorly fitted or top-dose-only effect, or another doubt; inactive = no such curve, though single readings can be large; an effect the other way counts as inactive or inconclusive. Potency is the fitted concentration of half-maximal effect.
SMILES,G9a block,Sfp PPTase inh,HP1b binding inh,JMJD2A Tudor inh,BAZ2B block
CCOC(=O)c1c(NC(=O)c2ccc(OC)cc2)sc2c1CCCCC2,?,/,57%,18%,3%
CN(C)[C@@H]1C(=O)C(C(N)=O)=C(O)[C@]2(O)C(=O)C3=C(O)c4c(O)cccc4[C@@](C)(O)[C@H]3[C@H](O)[C@@H]12,5µM*,-2%,/,/,/
CCCCn1c(O)c(C(CC)=NCCN2CCOCC2)c(=O)[nH]c1=O,?,-25%,32%,-14%,?
C=CCc1cc(C=C2C(=O)NC(=O)NC2=O)cc(OC)c1OCc1ccc(C(=O)O)cc1,32µM*,56µM*,44%,-27%,-7%
CCn1c(SCC(=O)NCc2ccccc2)nnc1C(CO)NC(=O)c1ccccc1 (centres undefined),32µM*,16%,6%,-7%,-17%
Nc1ccc(CCN2CCCC2)cc1,40µM*,11%,33%,3%,-19%
CN1CCC2(CC1)CCN(C(=O)c1ccco1)CC2,-11%[12.7 µM],5%,/,/,/
NC(=S)/N=C/c1c(O)[nH]c(=O)[nH]c1=O,79µM*,-18%,12%,-26%,-12%
CCN1CCC(NCC2CCCCC2)CC1,?,2%,38%,6%,-19%
COc1cc2c(cc1OC)[C@H](C)NCC2,15%[21.5 µM],15%,/,/,/
Cc1ccc(N2C(=O)NC(=O)/C(=C\c3cn(CC(=O)O)c4ccccc34)C2=O)cc1,25µM*,-25%,28%,-9%,?
COc1ccc(OC)c(C(O)C(C)N)c1 (centres undefined),-17%[59 µM],14%,48%,-11%,0%
CC(N)c1cccc(Cl)c1Cl (centres undefined),8%[59 µM],/,/,/,/
C[N+](C)(C)CC(=O)[O-],-7%[2.33 µM],-11%,/,/,/
Clc1ccc(Cl)cc1,29%[59 µM],26%,/,/,/
O=[N+]([O-])c1cccnc1N1CCCNCC1,45µM*,10%,10%,-17%,-3%
NCC1OC(O[C@H]2[C@H](O)[C@@H](OC3C(O)C(N)CC(N)C3OC3OC(CO)C(O)C(O)C3N)O[C@@H]2CO)C(N)C(O)C1O (some centres undefined),6µM*,/,/,/,/
C=CCn1c(O)c(C(C)=O)c(=O)[nH]c1=O (tested in a mixture with another compound),45µM*,-2%,14%,-26%,-38%
O=C(c1ccc2c(c1)N(Cc1ccc(F)cc1)C(=O)c1ccccc1S2)N1CCC2(CC1)OCCO2,3%[59 µM],/,-8%,?,-19%
O=c1c2cc(Br)ccc2[nH]c(=S)n1-c1ccccc1,14%,-16%,20%,-9%,-15%
CCOc1ccccc1OCCCCN1CCCC1,?,?,?,32µM*,?
Cc1oc(-c2ccc(Cl)cc2)nc1CN1CCC(C(=O)NCCCN2CCN(c3cccc(Cl)c3)CC2)CC1,10µM*,/,-12%,?,?
CC1(C)CC(n2[nH]c(=O)c3c2NC(=O)CSC3c2ccc(F)cc2)CCO1 (centres undefined),13%[59 µM],18%,17%,-9%,/
C[C@]12CC(=CO)C(=O)C[C@@H]1CC[C@@H]1[C@@H]2CC[C@@]2(C)[C@H]1CC[C@]2(C)O,?,-14%,/,/,?
COc1ccccc1OCC#CCN1CCOCC1,4µM*,?,71µM*,?,28µM*
SMILES,G9a block,Sfp PPTase inh,HP1b binding inh,JMJD2A Tudor inh,BAZ2B block
Cc1noc(C(=O)Nc2sc3c(c2C#N)CCC3)c1Cl,45µM*,-25%,-4%,-28%,-34%
CN1CCN(C(=O)COc2ccc(-c3nc4ccccc4s3)cc2)CC1,-27%[59 µM],2%,28%,-20%,3%
C=C1CC[C@H](O)C/C1=C/C=C1\CCC[C@]2(C)[C@@H]([C@H](C)CCCC(C)C)CC[C@@H]12,16µM*!,17%,/,/,/
O=C(CNC(=O)OCc1ccccc1)Nc1ccc(Br)cc1C(=O)c1ccccc1Cl,10%,28µM*,7%,-4%,10%
CN1CCC(O)(c2ccc(Cl)cc2)C(C(=O)c2ccc(Cl)cc2)C1 (centres undefined),10µM*,-8%,34%,-20%,-8%
O=C1NC(=O)N(c2cccc(Br)c2)C(=O)/C1=C/c1ccsc1,10µM*,20µM*,29%,-11%,-2%
O=[N+]([O-])c1[nH]cnc1Br,/,/,43%,-5%,/
CCN(CC)CCCN=C(C)c1c(O)n(-c2ccccc2)c(=O)[nH]c1=O,-9%,17%,24%,-5%,2%
CN(CCOc1ccc(C=C2C(=O)NC(=O)NC2=O)cc1)c1ccccn1,45µM*,79µM*,20%,?,-23%
COc1ccccc1N1C(=O)NC(=O)C2(Cc3cc(C)ccc3N(C)C2)C1=O (centres undefined),8.9µM*,-17%,30%,-30%,-5%
CCOc1ccc(Cc2c(O)[nH]c(=O)[nH]c2=O)cc1,?,20µM*,47%,-12%,6%
C=CCn1c(O)c(C(C)=NCCCO)c(=O)[nH]c1=O,2%[12.7 µM],20%,35%,13%,6%
CC(=O)N(C)CC#CCN1CCC(O)CC1,/,/,1%,32µM*,/
CSc1ncc(/C=C2/C(=O)NC(=O)N(c3ccc(C)cc3)C2=O)cn1,10µM*,45µM*,-5%,-18%,-38%
COc1cc2c(cc1OC)[C@]13CCN4CC5=CCOC6CC(=O)N2[C@@H]1[C@@H]6C5C[C@@H]43 (some centres undefined),/,-6%,/,/,/
O=[N+]([O-])c1cccc(C2N3CCCN23)c1 (centres undefined),-1%,23%,63%,0%,-20%
CSc1ncc(/C=C2/C(=O)NC(=O)N(c3ccc(Cl)cc3)C2=O)cn1,8.9µM*,56µM*,-13%,?,-16%
Cc1nc2ccc(NC(=O)c3ccc(Cl)s3)cc2s1,4%,-2%,63%,-17%,3%
CC(C)OP(=O)(OC(C)C)C(Nc1ccc([N+](=O)[O-])cc1)c1cccc([N+](=O)[O-])c1 (centres undefined),-49%,4%,9%,?,-28%
CCN1CCN(Cc2ccccc2C)CC1,3%[12.7 µM],7%,20%,-19%,6%
N#CC(O[C@@H]1OC(COC2OC(CO)C(O)C(O)[C@@H]2O)C(O)C(O)C1O)c1ccccc1 (some centres undefined),-38%[2.33 µM],24%,/,/,/
CN1CCN(Cc2nc3ccccc3n2C)CC1,?,8%,35%,-3%,-3%
CN1CCc2c(C#N)c(Cl)nc(Cl)c2C1,45µM*,5%,50%,-11%,-1%
